Test results: the supplement of paper PMC11732987, “Enantioselective OTUD7B fragment discovery through chemoproteomics screening and high-throughput optimisation” (Communications Chemistry, 2025)

Tests used:
Experiment in all cases: log2 ratio of Biotin-Ahx-Ub-VS probe labelling (fragment/DMSO); higher = less target engagement (more negative = stronger competition), active = hit call of the paper (q ≤ 0.05, log2 ratio ≤ -1)
Conditions in all cases: compound concentration: 200 uM; treatment time: 3 h
[1] = target: T1, ALG13 (UniProt Q9NP73)
T1 sequence (whole entry): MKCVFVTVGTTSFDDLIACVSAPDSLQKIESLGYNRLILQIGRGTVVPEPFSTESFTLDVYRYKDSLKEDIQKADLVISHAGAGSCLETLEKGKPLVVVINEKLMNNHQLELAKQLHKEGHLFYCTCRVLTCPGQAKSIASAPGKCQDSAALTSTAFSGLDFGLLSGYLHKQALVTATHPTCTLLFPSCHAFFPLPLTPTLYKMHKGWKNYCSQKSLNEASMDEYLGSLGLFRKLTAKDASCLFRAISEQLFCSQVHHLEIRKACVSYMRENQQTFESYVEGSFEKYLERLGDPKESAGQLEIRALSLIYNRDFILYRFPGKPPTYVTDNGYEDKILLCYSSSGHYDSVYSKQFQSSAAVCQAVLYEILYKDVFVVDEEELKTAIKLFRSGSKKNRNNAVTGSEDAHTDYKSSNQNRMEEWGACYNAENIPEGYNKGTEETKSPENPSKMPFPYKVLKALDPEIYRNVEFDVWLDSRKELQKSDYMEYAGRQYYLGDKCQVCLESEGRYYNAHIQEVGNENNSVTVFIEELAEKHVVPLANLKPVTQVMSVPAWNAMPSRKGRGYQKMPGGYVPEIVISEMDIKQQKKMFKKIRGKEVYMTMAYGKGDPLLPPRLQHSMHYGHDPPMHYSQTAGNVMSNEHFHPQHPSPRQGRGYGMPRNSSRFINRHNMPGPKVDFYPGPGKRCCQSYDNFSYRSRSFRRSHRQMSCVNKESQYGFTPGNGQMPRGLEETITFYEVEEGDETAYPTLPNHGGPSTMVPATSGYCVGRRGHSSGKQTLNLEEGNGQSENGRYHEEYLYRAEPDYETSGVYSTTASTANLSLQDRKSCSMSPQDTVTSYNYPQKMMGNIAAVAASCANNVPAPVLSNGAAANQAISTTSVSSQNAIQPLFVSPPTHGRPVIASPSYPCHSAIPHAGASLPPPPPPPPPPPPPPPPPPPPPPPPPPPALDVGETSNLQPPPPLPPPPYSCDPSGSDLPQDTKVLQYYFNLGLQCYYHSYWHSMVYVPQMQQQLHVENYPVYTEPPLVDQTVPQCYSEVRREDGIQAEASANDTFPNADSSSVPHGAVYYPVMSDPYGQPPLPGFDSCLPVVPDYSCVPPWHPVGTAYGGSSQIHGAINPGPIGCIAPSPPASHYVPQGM
In short: (§1)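 Triplicate samples of HEK293T lysate, 495 µg each, received fragment at 200 µM or vehicle for 3 h, followed by Biotin-Ahx-Ub-VS (0.5 µM final) for 1 h. After NeutrAvidin enrichment of labelled DUBs and LysC/trypsin digestion, peptides were run by diaPASEF LC-MS/MS. The values are average log2 fragment/vehicle ratios from global-median-normalised Spectronaut label-free quantities, tested by unpaired t-test on proteins having ≥2 unique peptides.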

[2] = target: ATXN3 (UniProt P54252)
Sequence of ATXN3 (P54252 whole entry): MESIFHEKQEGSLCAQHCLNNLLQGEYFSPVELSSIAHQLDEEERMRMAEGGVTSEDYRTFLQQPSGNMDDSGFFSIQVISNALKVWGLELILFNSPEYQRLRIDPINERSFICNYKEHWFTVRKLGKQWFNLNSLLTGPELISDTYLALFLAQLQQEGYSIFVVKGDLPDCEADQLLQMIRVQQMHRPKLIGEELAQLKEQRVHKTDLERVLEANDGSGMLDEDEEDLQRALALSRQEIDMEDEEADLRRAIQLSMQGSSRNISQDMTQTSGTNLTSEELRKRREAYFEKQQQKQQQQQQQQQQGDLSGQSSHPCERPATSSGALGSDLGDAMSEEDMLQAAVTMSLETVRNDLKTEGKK
In short: as §1

[3] = target: T2, BAP1 (UniProt Q92560)
T2 sequence (whole entry): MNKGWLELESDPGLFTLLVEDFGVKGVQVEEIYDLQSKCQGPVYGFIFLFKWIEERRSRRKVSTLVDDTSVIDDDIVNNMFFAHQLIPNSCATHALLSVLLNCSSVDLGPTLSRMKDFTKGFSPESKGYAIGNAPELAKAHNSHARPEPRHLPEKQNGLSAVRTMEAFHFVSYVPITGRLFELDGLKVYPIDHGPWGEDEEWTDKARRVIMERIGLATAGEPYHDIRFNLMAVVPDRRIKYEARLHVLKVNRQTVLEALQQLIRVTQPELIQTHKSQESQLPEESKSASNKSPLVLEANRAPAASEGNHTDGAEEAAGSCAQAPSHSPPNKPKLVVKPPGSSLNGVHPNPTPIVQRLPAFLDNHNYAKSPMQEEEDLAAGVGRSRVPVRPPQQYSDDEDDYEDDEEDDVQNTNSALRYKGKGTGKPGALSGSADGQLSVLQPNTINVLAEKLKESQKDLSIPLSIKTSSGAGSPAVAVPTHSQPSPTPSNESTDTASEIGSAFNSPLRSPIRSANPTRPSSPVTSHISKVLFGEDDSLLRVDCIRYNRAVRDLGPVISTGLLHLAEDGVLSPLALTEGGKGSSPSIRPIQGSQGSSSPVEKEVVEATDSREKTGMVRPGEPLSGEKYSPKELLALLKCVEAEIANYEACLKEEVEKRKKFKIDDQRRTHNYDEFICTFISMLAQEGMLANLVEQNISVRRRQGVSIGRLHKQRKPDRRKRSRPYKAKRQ
In short: as §1

[4] = target: EIF3F (UniProt O00303)
Sequence of EIF3F (O00303 whole entry): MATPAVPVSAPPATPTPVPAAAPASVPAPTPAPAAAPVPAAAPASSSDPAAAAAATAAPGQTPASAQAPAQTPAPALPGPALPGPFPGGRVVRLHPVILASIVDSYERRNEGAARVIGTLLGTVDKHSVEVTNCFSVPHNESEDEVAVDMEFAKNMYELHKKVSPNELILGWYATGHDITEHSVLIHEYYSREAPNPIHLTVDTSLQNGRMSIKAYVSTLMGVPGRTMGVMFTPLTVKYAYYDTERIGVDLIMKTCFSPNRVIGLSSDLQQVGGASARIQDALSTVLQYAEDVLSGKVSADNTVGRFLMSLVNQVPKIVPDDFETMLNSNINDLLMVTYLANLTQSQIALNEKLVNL
In short: as §1

[5] = target: EIF3H (UniProt O15372)
Sequence of EIF3H (O15372 whole entry): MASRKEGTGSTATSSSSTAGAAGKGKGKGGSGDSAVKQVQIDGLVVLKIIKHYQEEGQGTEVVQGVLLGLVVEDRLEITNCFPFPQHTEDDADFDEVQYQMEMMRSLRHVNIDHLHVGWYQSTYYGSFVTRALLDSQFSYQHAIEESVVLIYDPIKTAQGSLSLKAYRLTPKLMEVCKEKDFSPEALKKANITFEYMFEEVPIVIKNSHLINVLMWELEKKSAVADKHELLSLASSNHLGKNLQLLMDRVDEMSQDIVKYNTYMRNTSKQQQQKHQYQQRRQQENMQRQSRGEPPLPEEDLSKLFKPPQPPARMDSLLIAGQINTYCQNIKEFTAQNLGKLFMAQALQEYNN
In short: as §1

[6] = target: T3, FAM105A (UniProt Q9NUU6)
T3 sequence (whole entry): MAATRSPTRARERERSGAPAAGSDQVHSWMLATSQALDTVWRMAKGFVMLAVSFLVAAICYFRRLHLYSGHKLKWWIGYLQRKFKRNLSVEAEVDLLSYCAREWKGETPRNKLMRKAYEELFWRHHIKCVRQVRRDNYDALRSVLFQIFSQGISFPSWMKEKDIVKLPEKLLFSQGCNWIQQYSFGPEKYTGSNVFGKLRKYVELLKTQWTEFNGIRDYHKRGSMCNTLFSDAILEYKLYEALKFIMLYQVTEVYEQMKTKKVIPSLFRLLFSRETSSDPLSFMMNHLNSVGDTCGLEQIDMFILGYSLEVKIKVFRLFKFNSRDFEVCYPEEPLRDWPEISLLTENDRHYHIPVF
In short: as §1

[7] = target: OTUB1 (UniProt Q96FW1)
Sequence of OTUB1 (Q96FW1 whole entry): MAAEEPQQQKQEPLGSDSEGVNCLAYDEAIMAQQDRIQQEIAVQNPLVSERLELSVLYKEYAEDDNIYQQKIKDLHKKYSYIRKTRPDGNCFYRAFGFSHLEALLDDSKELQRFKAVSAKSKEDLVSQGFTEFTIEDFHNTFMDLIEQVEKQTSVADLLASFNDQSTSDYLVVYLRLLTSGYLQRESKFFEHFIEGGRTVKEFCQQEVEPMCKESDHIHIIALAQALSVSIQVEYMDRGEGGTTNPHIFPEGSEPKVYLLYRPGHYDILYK
In short: as §1

[8] = target: T4, OTUD4 (UniProt Q01804)
T4 sequence (whole entry): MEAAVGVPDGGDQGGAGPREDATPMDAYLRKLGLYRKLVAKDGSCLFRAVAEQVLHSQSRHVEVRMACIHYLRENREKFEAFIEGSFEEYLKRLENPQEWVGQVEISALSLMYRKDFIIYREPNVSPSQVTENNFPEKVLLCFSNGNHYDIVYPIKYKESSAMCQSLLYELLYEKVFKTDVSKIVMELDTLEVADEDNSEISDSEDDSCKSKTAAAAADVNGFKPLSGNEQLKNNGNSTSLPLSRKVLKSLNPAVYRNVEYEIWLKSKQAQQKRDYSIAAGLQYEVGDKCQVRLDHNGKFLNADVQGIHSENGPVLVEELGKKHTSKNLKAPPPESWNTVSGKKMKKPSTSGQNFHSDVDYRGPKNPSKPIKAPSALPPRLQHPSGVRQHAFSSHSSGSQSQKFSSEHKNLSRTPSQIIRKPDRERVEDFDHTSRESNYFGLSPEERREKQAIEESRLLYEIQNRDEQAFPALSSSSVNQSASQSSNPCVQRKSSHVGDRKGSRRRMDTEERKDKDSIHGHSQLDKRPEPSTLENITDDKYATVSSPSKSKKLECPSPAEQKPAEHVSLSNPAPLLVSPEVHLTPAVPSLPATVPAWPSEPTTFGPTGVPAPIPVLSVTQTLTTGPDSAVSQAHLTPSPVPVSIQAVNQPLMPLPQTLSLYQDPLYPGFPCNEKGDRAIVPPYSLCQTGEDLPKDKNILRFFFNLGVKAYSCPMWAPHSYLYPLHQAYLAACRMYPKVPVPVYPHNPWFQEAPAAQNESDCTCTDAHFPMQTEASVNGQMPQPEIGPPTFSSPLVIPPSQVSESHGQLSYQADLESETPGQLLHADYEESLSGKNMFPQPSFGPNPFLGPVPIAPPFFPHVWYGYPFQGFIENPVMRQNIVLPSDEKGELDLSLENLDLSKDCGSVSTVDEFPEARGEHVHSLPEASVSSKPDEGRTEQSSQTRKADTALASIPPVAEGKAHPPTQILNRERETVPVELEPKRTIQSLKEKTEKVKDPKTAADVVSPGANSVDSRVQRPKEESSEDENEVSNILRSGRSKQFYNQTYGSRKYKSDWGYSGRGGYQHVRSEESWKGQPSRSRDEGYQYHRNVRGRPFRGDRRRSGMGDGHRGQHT
In short: as §1

[9] = target: T5, OTUD5 (UniProt Q96G74)
T5 sequence (whole entry): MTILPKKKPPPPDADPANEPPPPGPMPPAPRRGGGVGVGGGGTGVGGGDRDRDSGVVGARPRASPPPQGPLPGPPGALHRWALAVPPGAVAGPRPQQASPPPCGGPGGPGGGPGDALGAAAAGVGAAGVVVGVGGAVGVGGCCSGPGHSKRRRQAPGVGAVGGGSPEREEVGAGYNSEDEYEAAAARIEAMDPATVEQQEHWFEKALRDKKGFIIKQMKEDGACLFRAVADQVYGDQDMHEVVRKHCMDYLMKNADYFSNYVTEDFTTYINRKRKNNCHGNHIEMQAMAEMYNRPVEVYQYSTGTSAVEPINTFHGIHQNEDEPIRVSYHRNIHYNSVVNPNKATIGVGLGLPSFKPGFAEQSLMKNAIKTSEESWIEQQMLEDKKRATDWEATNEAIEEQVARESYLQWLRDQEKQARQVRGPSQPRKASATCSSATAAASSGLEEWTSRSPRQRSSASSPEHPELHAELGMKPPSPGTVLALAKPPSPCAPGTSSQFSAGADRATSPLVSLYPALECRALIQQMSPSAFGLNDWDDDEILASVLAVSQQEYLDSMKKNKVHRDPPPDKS
In short: as §1

Measured: log2 ratio of Biotin-Ahx-Ub-VS probe labelling

CC(c1ccccc1)N(C)C(=O)CCl (centres undefined)
inactive: [1] -0.0878 | [2] -0.667 | [3] -0.362 | [4] 0.107 | [5] 0.0952 | [6] -0.093 | [7] 0.146 | [8] -0.0165 | [9] -0.419
